Rows were chosen to be rich in hits. Some 7.4% of all compounds tested hit in one or more screens of this group.
Luc counter: Counterscreen for Luciferase (Kinase-Glo TM) Inhibition; Potency, µM (doses to about 38.3 µM), for inactives: top-dose activity change, negative = inhibition, actives largely listed as inhibitors; Luciferin 4-monooxygenase (Photuris pensylvanica), Q27757; 0.28% of 200,000 active; Kinase-Glo luciferase, ATP luminescence, 8 min; AID 1379, 2008; also: % is scaled to controls: 0 for no effect and ±100 for the full control effect; nearly all actives have a fitted effect of over 60% in size
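Kinase-Glo luciferase light output from ATP and luciferin was measured with 10 uM ATP, within the enzyme's linear range. Buffer: 50 mM imidazole pH 7.2, 50 mM KCl, 7 mM MgCl2, 0.01% Tween 20, 0.05% BSA; luminescence read after 8 min at ambient temperature.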
NPC1 promoter act: qHTS Assay for NPC1 Promoter Activators. Huh7 NPC1 promoter luciferase reporter, 24 h. Potency, µM (doses to about 9.22 µM), without a hit: at the highest dose activation, usual class: activators. 2.4% of 320,000 active. AID 485313, 2010; also: % of control where 0% means no effect; nearly all actives have a fitted effect of over 60% in size
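Readout is luciferase luminescence, reflecting NPC1 promoter activation in stably transfected Huh7 cells after 24 h compound exposure at 37 °C in reduced-serum medium with 10% FBS.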
FLuc modulator: qHTS profiling assay for firefly luciferase inhibitor/activator using purifed enzyme and Km concentrations of substrates (counterscreen for miR-21 project) | AID 588342, 2011 | purified FLuc, Km substrates, luminescence inhibition | Potency, µM (highest dose often 57.5 µM), for the others: at the top dose activity change, negative = inhibition, hits mostly inhibitors | 6.9% of 360,000 active;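 also: plate controls were vehicle for no effect and reference inhibitor for full effect; nearly all actives have a fitted effect of over 55% in size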
Target sequence (P08659 whole entry, looked up): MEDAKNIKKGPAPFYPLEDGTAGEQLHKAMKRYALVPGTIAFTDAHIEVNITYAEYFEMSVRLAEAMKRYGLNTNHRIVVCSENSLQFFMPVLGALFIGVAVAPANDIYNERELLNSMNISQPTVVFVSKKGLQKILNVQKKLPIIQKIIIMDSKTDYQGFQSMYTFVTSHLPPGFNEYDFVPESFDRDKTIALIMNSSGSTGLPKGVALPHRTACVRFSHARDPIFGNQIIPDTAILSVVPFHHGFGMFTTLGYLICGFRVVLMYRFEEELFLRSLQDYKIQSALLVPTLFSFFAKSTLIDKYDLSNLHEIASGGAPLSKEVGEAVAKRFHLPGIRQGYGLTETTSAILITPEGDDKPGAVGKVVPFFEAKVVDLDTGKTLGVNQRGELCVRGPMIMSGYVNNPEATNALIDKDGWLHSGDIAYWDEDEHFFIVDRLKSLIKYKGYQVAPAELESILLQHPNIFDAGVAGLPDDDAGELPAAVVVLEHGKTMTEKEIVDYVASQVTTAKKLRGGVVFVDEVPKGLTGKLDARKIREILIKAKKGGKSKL
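Purified P. pyralis luciferase (10nM final) with 10uM D-luciferin and 10uM ATP (Km levels) in 50mM Tris acetate pH 7.5, 10mM Mg acetate, 0.01% Tween-20, 0.05% BSA; qHTS 6-point titration, ~60 µM downward; luminescence read.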
SMN2 splice up: qHTS Assay for Enhancers of SMN2 Splice Variant Expression | Potency, µM (doses to about 46.1 µM), for inactives: at the top dose activity change, positive = activation, hits mostly activators | HEK293 SMN2-luciferase splicing reporter, luminescence, 30-36 h | AID 1458, 2008 | 2.8% of 210,000 active; also: % of control where 0% means no effect; nearly all actives have a fitted effect of over 55% in size
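qHTS luciferase splicing reporter: luminescence rises when SMN2 exon 7 is included in transfected HEK293 cells. Compound exposure lasted 30-36 h at 37C, with 4.5 mM final sodium butyrate as control, followed by a ONE-Glo read.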
ELG1 genotox: qHTS screen for small molecules that induce genotoxicity in human embryonic kidney (HEK293T) cells expressing luciferase-tagged ELG1 | Potency, µM (doses to about 46 µM), for the others: top-dose activity change, positive = activation, usual class: activators | 1.3% of 330,000 active | HEK293T ELG1-luciferase reporter, luminescence, 16 h; also: % of control where 0% means no effect; nearly all actives have a fitted effect of over 60% in size
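HEK293T cells expressing luciferase-tagged ELG1 were exposed to compound or DMSO vehicle for 16 hr at 37 °C and 5% CO2. Luciferase activity was then measured with ONE-Glo after 30 min at room temperature.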
Rab9 promoter act: qHTS Assay for Rab9 Promoter Activators. Potency, µM (highest dose often 9.22 µM), inactives show at the highest dose activation, negative = inhibition, most hits filed as activators. Huh7 Rab9 promoter-luciferase reporter, luminescence, 24 h. 2.8% of 320,000 active; also: % of control where 0% means no effect; nearly all actives have a fitted effect of over 60% in size
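Quantitative HTS format; Huh7 Rab9-luciferase reporter cells (1500/well) receive compound 2 h post-plating, incubate 24 h at 37 °C, then get luciferase reagent for 10 min before luminescence reading.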
* hit, by the source's call; ? = inconclusive; . = no result shown; [ ] = remark or other dose. Calls follow the shape of the dose curve; as a rule, active = well fitted curve in the direction sought with a large enough effect; inconclusive = small, poorly fitted or top-dose-only effect, or another doubt; inactive = no such curve, though single readings can be large; an effect the other way counts as inactive or inconclusive. Potency is read from the fitted curve at half-maximal effect.

SMILES	Luc counter	NPC1 promoter act	FLuc modulator	SMN2 splice up	ELG1 genotox	Rab9 promoter act
CCOc1ccc(N=C2NC(=O)S/C2=C\c2ccc(OC)cc2)cc1	18.6%	-2.4%	3.2%	-14.7%	4.9%	-2.8%
Cc1cnc(NC(=O)c2ccc(-c3nc4ccccc4s3)o2)s1	2.3%	29.8%	16.9µM*	0.3%	-4.5%	13.4%
O=C(Nc1c(C(=O)N2CCN(c3ccccn3)CC2)oc2ccccc12)c1ccc([N+](=O)[O-])cc1	.	2.0%	6.75µM*	.	-2.6%[9.26 µM]	2.8%
O=C(CNC(=O)c1ccccc1Cl)OCc1cc(=O)n2ccsc2n1	.	.	-1.5%	.	.	.
Cc1ccc(OCc2nnc(SCC(=O)Nc3ccccc3C(C)C)o2)cc1	.	.	-13.6%	.	.	.
COC1=C(Nc2ccc(OC)cc2)C(=O)c2ccccc2C1=O	-19.8%	27.9%	19µM*	?	3.6%	?
COc1ccc(OC)c(CC2C(=O)Nc3ccc(Br)cc32)c1 (stereo not given)	.	.	-6.1%	.	.	.
Cc1ccc(C(=O)Nc2ccc(NC(=O)c3ccc(C)o3)cc2)o1	.	-6.7%	-18.8%	.	5.2%	0.3%
CCN(CC)CCn1c2ccccc2c2nc3ccccc3nc21	.	?	21.3µM*	.	?	?
Cc1ccc2sc(-c3ccc(NC(=O)CCN4C(=O)c5ccccc5C4=O)cc3)nc2c1	-0.8%	0.501µM*	10.7µM*	0.398µM*	4.61µM*	0.282µM*
CCCC(=O)N1CCc2cc(OC)c(OC)cc2C1COc1ccc2c(C)cc(=O)oc2c1 (stereo not given)	.	.	0.7%	2.3%	.	.
Cc1cccc(N2CCc3c2nc2ccc(Br)cc2c3N)c1	-2.0%	-0.8%	8.49µM*	-9.1%	-5.5%	2.8%
O=C(O)CCC(=O)Nc1ccc(C(=O)OCC(=O)c2ccc(Cl)cc2Cl)cc1	-1.7%	-5.5%	13.5µM*	.	-0.1%	-8.5%
Cc1nn(CC(=O)NCc2ccccc2Cl)c(=O)c2cccn12	.	.	1.6%	.	.	.
COc1ccc(C2NN=C(c3ccc(C)cc3)S2)cc1OC (stereo not given)	-26.0%	2.24µM*	2.39µM*	11.2µM*	?	1.41µM*
COc1ccc(OC)c(NC(=O)c2cc3sccc3n2C)c1	-2.3%	18.5%	12µM*	-1.4%	1.2%	19.6%
CCOc1ccc(-n2nc3cc(C)c(NC(=O)CC)cc3n2)cc1	.	.	?	-10.5%	.	.
CCN(CC)c1ccc(C(=O)Nc2cccc(F)c2)cc1	-0.8%	0.794µM*	?	8.91µM*	?	1.12µM*
COc1cccc(NC(=O)Nc2cccc(C)n2)c1	.	2.24µM*	5.36µM*	.	11.0%	?
CC(C)(C)c1ccc(OCC(O)CSc2ncn[nH]2)cc1 (stereo not given)	0.7%	?	2.13µM*	?	?	?
COc1ccc2c(c1)c(=O)c(C(=O)c1ccc(F)cc1)cn2CC(=O)Nc1ccc2c(c1)OCO2	.	.	-1.8%	2.7%	.	.
NNc1nc2cc3c(cc2s1)OCCO3	.	1.58µM*	6.75µM*	.	?	1.58µM*
O=C(NCCC1=CCCCC1)c1ccc2c(c1)N(Cc1ccccc1)C(=O)c1ccccc1S2(=O)=O	.	.	-5.8%	11.6%	.	.
COc1ccc(C2CC2/C(C)=N/OC(=O)C2CC2)cc1 (stereo not given)	4.2%	-0.1%	-6.8%	16.3%	-2.6%	14.4%
Cc1ccc(NC(=O)COC(=O)Cn2c(C)csc2=O)cc1C	-0.4%	0.7%	-10.9%	6.8%	-1.8%	0.2%
SMILES	Luc counter	NPC1 promoter act	FLuc modulator	SMN2 splice up	ELG1 genotox	Rab9 promoter act
COc1ccc(/C=C2\Sc3ccc(C(=O)N4CCOCC4)cc3N(C)C2=O)cc1	.	1.8%	15.1µM*	.	-0.7%	-0.2%
Brc1ccccc1Cn1cnc2ccccc21	.	-1.2%	1.8%	.	-1.1%	-1.9%
COc1ccc2nc(C)cc(C(=O)O)c2c1	0.8%	2.6%	-2.5%	-6.3%	2.0%	-6.4%
COc1cc(C(C)=O)ccc1COc1ccc(C(=O)OCC(N)=O)cc1OC	5.9%	-0.4%	12µM*	-35.7%	3.0%	-1.8%
CCc1nn(CC(=O)NC(C)CC)c(=O)c2cc3occc3n12 (stereo not given)	.	.	-2.2%	9.7%	.	.
COc1ccc(CNC(=O)c2ccc3c(c2)CCN3S(=O)(=O)c2ccc(Cl)cc2)cc1	.	.	-2.7%	-47.5%	.	.
O=[N+]([O-])c1ccc(CSc2ncnc3c2ncn3C2OC(CO)C(O)C2O)cc1 (stereo not given)	.	.	.	3.1%	.	.
CCCC(=O)N/C(N)=N/c1nc2ccccc2o1	.	0.891µM*	6.75µM*	.	?	0.708µM*
COc1cc(Cl)ccc1OCc1cc(C(=O)N(C)Cc2cccc3cnccc23)no1	.	?	13.5µM*	.	-15.5%	?
Oc1ccc(/C=N/N2CCN(c3ccccn3)CC2)cc1	.	1.4%	?	.	13.8%	-0.7%
COC(=O)c1ccc2[nH]c(C)cc(=O)c2c1	-3.1%	-2.6%	3.8%	-11.1%	-3.3%	-2.8%
O=C(N/N=C1\CCCc2ccccc21)c1ccccc1Cl	-3.2%	?	?	?	?	?
C=CCc1cccc(/C=N/NC(=O)c2ccccc2OC)c1O	3.5%	24.4%	13.5µM*	-102.4%	?	-2.9%
O=C(O)[C@@H]1CCN(Cc2oc(CO)cc(=O)c2O)C1	-4.6%[7.66 µM]	.	.	-0.9%[9.22 µM]	.	.
CC(CCC#N)[N+](=O)[O-] (stereo not given)	-3.0%	.	.	-7.5%	.	.
[O-][N+](=Nc1ccccc1)c1ccccc1	.	.	.	3.9%	.	.
CC1Cc2cc(S(=O)(=O)CCC(=O)Nc3ccc(F)cc3)ccc2N1C(=O)C1CC1 (stereo not given)	.	.	0.0%	.	.	.
Clc1ccc2nc(Nc3ccccc3Cl)nc(-c3ccccc3)c2c1	.	.	0.9%	-0.3%	.	.
Cc1ccccc1Nc1nc(N)c2ccccc2n1	12.6µM*	0.708µM*	1.69µM*	3.55µM*	?	0.501µM*
Cc1cc(C(=O)CNCc2ccco2)c(C)n1-c1ccc(F)cc1	0.8%	1.58µM*	3.38µM*	-4.9%	?	2µM*
N#C/C(=C\c1ccc(C(=O)O)cc1)c1ccccn1	-13.1%	-1.1%	-18.1%	6.0%	-2.5%	-2.9%
C/C(=N\Nc1nc(-c2ccccc2)cs1)c1cccs1	-15.9%	3.55µM*	0.849µM*	2.82µM*	?	2µM*
O=C(Nc1cccnc1)c1ccc(Br)s1	-3.4%	13.7%	7.0%[2.3 µM]	-12.0%	4.8%	25.7%
